Source: PubChem BioAssay
Potency and affinity values are given separately. Inconclusive results are not listed. Calls of active or inactive are those of the source.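 How the source made its calls, unless noted: active means falling signal with fitted half-maximal potency no higher than twice the top valid tested dose; inconclusive means poor fit quality, or flat fit spanning -70% to -30%; inactive means potency over limit, rising signal, or flat fit inside 30%.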

Experiments:
[1] = Cryptococcus neoformans growth inhibition, dose response, Alamar Blue, cherry-picks (AID 686998)
[2] = inducers of Cryptococcus neoformans cell lysis, dose response, AK release luminescence, cherry-picks (AID 687000;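 active means fitted dose curve reaches 40% lysis signal rise at or below the highest valid concentration tested for that sample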;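 further: luminescent detection of adenylate kinase leaking from lysed yeast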)
[3] = HepG2 cell cytotoxicity, dose response, cytotoxicity control, cherry-picks, set 2 (AID 687002;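 active means a dose-response fit showing signal loss, with half-maximal concentration no higher than twice the top tested dose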)
[4] = HeLa cell cytotoxicity, dose response, cytotoxicity control, ATP luminescence, cherry-pick samples (AID 687004;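 active means a fitted half-maximal concentration no higher than twice the top valid tested dose, with signal falling as cells die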)

Measured: outcome

Cc1ccc(OCC(=O)NCc2ccccc2)cc1
inactive: all assays above

Cc1nnc(NC(=O)CSc2ncnc3c2cnn3-c2ccccc2C)s1
inactive: all assays above

Cc1ccc(S(=O)(=O)N[C@H]2CC[C@H](CCNC(=O)C3CCCC3)O[C@@H]2CO)cc1
inactive: all assays above

C[C@H]1CN([C@@H](C)CO)C(=O)c2cccc(NS(=O)(=O)c3cn(C)cn3)c2O[C@@H]1CN(C)CC1CCCCC1
inactive: all assays above

O=C(C[C@@H]1CC[C@H](NC(=O)Cc2ccccn2)[C@H](CO)O1)NCCc1ccccc1
inactive: all assays above

CC(C)CC#Cc1cnc2c(c1)C(=O)N([C@H](C)CO)C[C@@H](C)[C@@H](CN(C)C(=O)c1ccc3c(c1)OCO3)O2
inactive: all assays above

C[C@@H]1CN([C@@H](C)CO)C(=O)c2cccc(NC(=O)Nc3ccccc3)c2O[C@H]1CN(C)S(=O)(=O)c1cn(C)cn1
inactive: all assays above

C[C@H](CO)N1C[C@H](C)[C@H](CN(C)CC2CCCCC2)Oc2ccc(NC(=O)Nc3ccc4c(c3)OCO4)cc2C1=O
inactive: all assays above
